# aDG glyco act – increases alpha dystroglycan glycosylation; Pro5-aDG cells, alpha-DG glycosylation AlphaScreen (IIH6); 0% Pro5, 100% B10-LARGE cell signal; activation, % at 10 µM; 360,000 compounds, 0.22% hits; AID 624168;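 active means activation of at least 8% versus controls, or a plate z-score of at least 8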;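 further: Pro5 are CHO cells carrying HIG-tagged alpha-DG that lacks glycosylation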
# PfGluPho inh – PfG6PD (Plasmodium falciparum) enzyme inhibition | PfGluPho enzyme, NADPH resazurin-diaphorase fluorescence | inhibition, % at 20 µM | 350,000 compounds, 0.78% hits | AID 504690;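 active means inhibition reaching at least a set limit at 20 µM in the primary screen, cut at about 59% in these data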;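 further: 0% = DMSO wells with substrate and 100% = DMSO wells lacking glucose-6-phosphate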
# Cardio protect – protects H9c2 cardiomyocytes from peroxide injury; H2O2 injury protection, ATPLite, 2 h; protection from H2O2 cell death, % at 20 µM; 360,000 compounds, 0.63% hits;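 active means compounds giving at least 50% protection of heart cells from peroxide-induced death in the single-dose screen, raw or plate-pattern-corrected value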;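 further: 0% = DMSO wells with peroxide and 100% = DMSO wells without peroxide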
# CRFBP-R2 agonist – agonists of human CRF-binding protein/CRF-R2 receptor complex. 350,000 compounds, 0.46% hits. HEK293 CRF-R2/CRF-BP, calcium dye fluorescence (FLIPR); percent of saturating CRF peptide response. activation, % at 13.2 µM;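 active means activation of at least 50%, plus an integration ratio under a set limit after plate pattern correction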;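 further: plate controls were neutral control wells without compound for no effect and CRF at EC100 for full effect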
# CRFR2-BP antag – blocks CRF-induced signaling of the CRF-BP/CRF-R2 complex; HEK293 CRF-R2/CRF-BP, CRF-induced calcium fluorescence; inhibition, % at 11.8 µM; 350,000 compounds, 0.59% hits;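 active means inhibition of the ligand-induced calcium signal above about 50% at the single tested concentration, limit read from the data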
# FAS TE block – blocks the thioesterase domain of human fatty acid synthase. P49327. recombinant FAS-TE, OMFH fluorogenic substrate, fluorescence endpoint. inhibition, % at 15 µM. 360,000 compounds, 0.67% hits. AID 602261;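 active means compounds whose normalised, plate-corrected inhibition of enzyme fluorescence in the single-dose primary screen is 50% or more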;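 further: 0% = DMSO with enzyme and 100% = substrate without enzyme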
# FAS-TE conf – confirmation of human fatty acid synthase thioesterase inhibitors | shares compounds with FAS TE block | recombinant FAS-TE, OMFH fluorogenic substrate, fluorescence | inhibition, % at 15 µM | 2,300 compounds, 45% hits | AID 624325;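 active means compounds inhibiting the enzyme by at least 50% at 15 µM in any one of the replicates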;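 further: 0% = enzyme with DMSO only and 100% = wells lacking enzyme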
# * = called active by the depositor; . = not tested or not shown. Only some compounds are listed: those with a hit (about 3.2% of all), similar ones and a draw of the others.
SMILES,aDG glyco act,PfGluPho inh,Cardio protect,CRFBP-R2 agonist,CRFR2-BP antag,FAS TE block,FAS-TE conf
COc1ccc(F)cc1C(=O)C1CCCN(C(=O)c2cccc(N(C)C)c2)C1 (stereo unspecified),0.4,-6.1,1.0,0.0,2.7,-4.7,.
CCOC(=O)C1CCN(C(=O)c2ccc3c(=O)n4nc(Nc5cc(C)ccc5C)sc4nc3c2)CC1,0.3,-6.9,17.0,2.9,-26.9,54.9*,24.7
CN(c1ccccc1)S(=O)(=O)c1cccc(NC(=O)CCNC(=O)c2ccc([N+](=O)[O-])cc2)c1,0.7,6.4,8.5,1.4,32.5,54.4*,61.5*
Cc1c(OCc2nn[nH]n2)ccc2c(-c3ccccc3)cc(=O)oc12,0.0,-36.0,22.1,-0.9,10.3,76.1*,86.0*
CCN(CC)CCN(C(=O)c1ccc(S(=O)(=O)N2CCCCC2)cc1)c1nc2cc3c(cc2s1)OCO3,-0.2,3.7,4.4,-1.8,-12.4,52.6*,9.0
c1ccc(COc2ccc(-c3cc4nc(NCCN5CCOCC5)ccn4n3)cc2)cc1,4.4,.,-5.1,.,.,7.4,.
COc1ccc2[nH]c3c(c2c1)CCN1C(=O)C(CC(=O)NC(C)(C)C)C[C@H](C(=O)N2CCOCC2)[C@@]31CCC1CCCC1 (stereo partly specified),0.3,9.2,4.5,-0.1,-7.8,53.4*,68.8*
O=C1OCCN1C(=O)[C@H]1[C@H](c2ccccc2)C(c2ccc(F)cc2)=NN1c1ccc(Br)cc1,0.3,10.3,14.1,-0.9,-10.1,98.4*,17.7
N#CC1CCN(C(=O)c2ccc3c(Cl)c4c(nc3c2)CCCC4)CC1,0.5,-6.0,2.8,0.1,-9.6,77.9*,85.5*
COc1ccc(CC(=O)N(C)Cc2ccc(C(C)(C)C)cc2)cc1S(=O)(=O)N1CCOCC1,-0.3,-1.6,-2.6,-1.2,-4.2,80.3*,82.1*
CN1CCCCCC1=Nc1ccc([N+](=O)[O-])cc1,0.0,1.0,-3.9,-0.4,-1.7,-2.9,.
COc1ccc2[nH]c(=O)c(CN(Cc3cccs3)C(=S)Nc3cccc(C)c3)cc2c1,0.7,-15.3,18.4,2.1,-98.9,72.5*,7.3
N#C/C(=C\c1ccc(OCc2ccc(Cl)cc2)cc1)C(=O)Nc1cccc(C(=O)O)c1,-0.1,-27.1,-13.0,-0.6,12.4,52.9*,4.3
Cc1ccc(S(=O)(=O)c2ccc(C)cc2)cc1,0.6,15.6,1.6,0.6,14.3,6.1,.
COc1ccc(OC)c(CN2CCN(C(=O)c3ccc(S(=O)(=O)Nc4ccccc4F)cc3)CC2)c1,0.0,-15.1,-4.2,-0.3,-3.6,-2.8,.
CC1CCN(S(=O)(=O)c2ccc3c(c2)c(=O)c(C(=O)NCc2cccs2)cn3C)CC1,-0.2,3.0,0.0,-1.4,-14.3,65.0*,17.6
O=C(COC(=O)C1COc2ccccc2O1)Nc1cccc(F)c1 (stereo unspecified),0.0,1.1,5.2,-0.6,9.9,-4.4,.
COc1ccc(C(=O)N/C(=C\c2cn(S(=O)(=O)N(C)C)c3ccccc23)C(=O)N2CCOCC2)cc1,-0.2,-8.1,4.3,-0.5,-28.2,82.2*,70.8*
CCc1noc(C)c1C(=O)N1CCCSC1=Nc1ccccc1,0.0,-13.0,-1.2,-2.6,5.3,0.7,.
COc1ccccc1C(=O)Nc1cccc(Oc2c(F)c(F)c(F)c(F)c2F)c1,0.1,24.6,-8.0,9.1,33.2,36.4,.
O=[N+]([O-])c1c(Nc2cccc(O)c2)cc(Cl)c2nonc12,-0.4,54.0,-20.3,0.0,26.7,78.0*,49.8*
COc1ccc(-c2nc3ccc(C)cn3c2Cc2ccsc2)cc1OC,0.1,.,2.6,.,.,4.1,.
O=C(Cc1n[nH]c(=O)c2ccccc12)OCC(=O)N(Cc1ccccc1)Cc1ccccc1,0.1,1.1,46.3,0.0,15.4,8.0,.
CC(C)(CNC(=O)c1ccc(Br)o1)N1CCOCC1,-0.2,-12.1,7.8,1.3,4.0,-6.0,.
C[C@@]12C(=O)Nc3cc(F)ccc3C(=O)N1[C@H]1c3cc(Br)ccc3OC[C@@H]1[C@@H]2c1ccccc1,0.0,1.5,-3.2,2.9,7.2,80.4*,-2.2
SMILES,aDG glyco act,PfGluPho inh,Cardio protect,CRFBP-R2 agonist,CRFR2-BP antag,FAS TE block,FAS-TE conf
O=C(Nc1ccc(Cl)cc1)C(Cl)C(=O)c1ccccc1 (stereo unspecified),0.6,3.9,6.1,2.3,32.3,77.0*,86.9*
O=C(C[C@@H]1C/C=C\CCCC(=O)OC[C@@H]2CCCN2C1=O)N[C@@H](CO)Cc1ccccc1,-0.1,9.6,2.1,-3.0,-4.0,-10.5,.
COC(=O)[C@@]12C[C@@H](CC(=O)NCc3cccc(C(F)(F)F)c3)C(=O)N(Cc3ccc4c(c3)OCO4)C1=CCC(C)(C)C2,-0.1,.,.,.,.,.,.
CN(C(=O)CSc1nc(N)cc(=O)[nH]1)C1CCCCC1,-0.2,-2.2,0.8,-0.1,-8.9,-5.6,.
O=c1[nH]c(CSc2nc3ccccc3[nH]2)nc2c1cnn2-c1ccccc1,1.6,-12.8,-16.7,-2.9,-11.5,4.9,.
O=C(CCCC(=O)N(c1ccc2c(c1)OCCO2)C(C(=O)NC1CCCCC1)c1ccc(F)cc1)Nc1ccccn1 (stereo unspecified),0.5,-14.1,9.2,0.2,-0.7,1.6,.
Cc1cc2cc(CN(Cc3cccs3)C(c3nnnn3C(C)(C)C)C(C)C)c3nnnn3c2cc1C (stereo unspecified),-0.2,14.7,-6.3,45.7,-33.8,51.9*,6.3
O=C1OCCN1C(=O)[C@H]1[C@H](c2ccc([N+](=O)[O-])cc2)C(c2ccc(F)cc2)=NN1c1ccccc1,-0.1,9.6,33.7,4.0,-6.7,84.1*,40.9
COc1ccc(C=NNC(=O)c2ccccc2NS(=O)(=O)c2cccs2)cc1O,-0.1,-11.8,6.5,-1.3,7.9,-5.6,.
O=C1C2C(c3ccccc3)(C(=O)N1c1ccc(Cl)cc1)C2(c1ccccc1)c1ccccc1 (stereo unspecified),-0.1,-8.1,2.2,18.2,-3.2,59.7*,26.6
CC(=O)OCC(=O)c1c[nH]c2ccccc12,0.2,16.5,-1.2,0.6,-1.9,-4.4,.
COC(=O)[C@]1(Cc2ccccc2)N[C@H](c2ccc(-c3ccc(Cl)c(Cl)c3)cc2)[C@@H]2C(=O)N(C)C(=O)[C@@H]21,0.8,10.7,-2.6,0.8,-0.9,89.8*,21.7
O=C1[C@H]2[C@@H](c3ccc(C(F)(F)F)cc3)N[C@]3(CCCN(Cc4ccc(C(F)(F)F)cc4)C3=O)[C@H]2C(=O)N1Cc1ccccc1,0.3,17.1,-23.3,2.2,-13.5,55.2*,16.4
Cc1cc(C(=O)Nc2ccc(F)cc2C)n(-c2ccccc2)n1,0.1,0.0,4.4,1.1,-3.8,-1.9,.
CCCN1CCc2c(sc(NC(=O)CCS(=O)(=O)c3ccccc3)c2C(=O)OC)C1,3.1,11.8,19.1,18.2,4.2,-7.5,.

# Screening results as filed in PubChem BioAssay.
